# Laboratory results taken from the supplement of paper PMC8728848.
# This excerpt belongs to a sample that is enriched for the strongest signals.
# What was measured:
# Assay in all cases: glycan array binding signal (z-score within array); higher = stronger binding
# Settings in all cases: glycan notation: IUPAC condensed, linker removed
# Fuc(a1-2)Gal = biological target: Fuc(a1-2)Gal
# Summary of the method: (§1)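 Glycan array data were curated from 3228 arrays in the Consortium for Functional Glycomics database and kept only where the protein sequence was available. Glycan names were converted to IUPAC-condensed notation, and columns mapping to the same glycan were averaged. The binding signal is a within-array Z-score, averaged across arrays of the same protein sequence at different concentrations or buffers and across linkers. Negative Z-scores can be read as non-binding.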
# Fuc(a1-2)Gal(b1-3)GlcNAc = biological target: Fuc(a1-2)Gal(b1-3)GlcNAc
# Summary of the method: as §1
# Fuc(a1-2)Gal(b1-4)Glc6S = biological target: Fuc(a1-2)Gal(b1-4)Glc6S
# Summary of the method: as §1
# [1] = biological target: Fuc(a1-2)Gal(b1-4)[Fuc(a1-3)]GlcNAc(b1-2)Man(a1-3)[Fuc(a1-2)Gal(b1-4)[Fuc(a1-3)]GlcNAc(b1-2)Man(a1-6)]Man(b1-4)GlcNAc(b1-4)[Fuc(a1-6)]GlcNAc
# Summary of the method: as §1
# [2] = biological target: Fuc(a1-2)Gal6S(b1-3)GlcNAc
# Summary of the method: as §1
# [3] = biological target: Fuc(a1-2)[GalNAc(a1-3)]Gal(b1-4)GlcNAc
# Summary of the method: as §1
# [4] = biological target: Fuc(a1-2)[GalNAc(a1-3)]Gal(b1-4)GlcNAc(b1-2)Man(a1-3)[Fuc(a1-2)[GalNAc(a1-3)]Gal(b1-4)GlcNAc(b1-2)Man(a1-6)]Man(b1-4)GlcNAc(b1-4)[Fuc(a1-6)]GlcNAc
# Summary of the method: as §1
# [5] = biological target: Fuc(a1-3)[Gal(b1-4)]GlcNAc(b1-6)GalNAc
# Summary of the method: as §1
# [6] = biological target: Gal(a1-3)Gal(b1-3)GlcNAc(b1-3)GalNAc
# Summary of the method: as §1
# [7] = biological target: Gal(a1-4)Gal(b1-3)GlcNAc(b1-2)Man(a1-3)[Gal(a1-4)Gal(b1-3)GlcNAc(b1-2)Man(a1-6)]Man(b1-4)GlcNAc(b1-4)GlcNAc
# Summary of the method: as §1
# [8] = biological target: Gal(b1-3)GlcNAc(b1-2)Man(a1-3)[Gal(b1-3)GlcNAc(b1-2)Man(a1-6)]Man(b1-4)GlcNAc(b1-4)[Fuc(a1-6)]GlcNAc
# Summary of the method: as §1
# [9] = biological target: Gal(b1-3)GlcNAc(b1-6)[Gal(b1-3)]GalNAc
# Summary of the method: as §1
# [10] = biological target: Gal(b1-4)GalNAc(a1-3)[Fuc(a1-2)]Gal(b1-4)GlcNAc
# Summary of the method: as §1
# Gal(b1-4)GlcNAc(b1-2)Man = biological target: Gal(b1-4)GlcNAc(b1-2)Man
# Summary of the method: as §1
# [11] = biological target: Gal(b1-4)GlcNAc(b1-2)Man(a1-3)[Man(a1-6)]Man(b1-4)GlcNAc(b1-4)GlcNAc
# Summary of the method: as §1
# [12] = biological target: Gal(b1-4)GlcNAc(b1-3)Gal(b1-3)GlcNAc
# Summary of the method: as §1
# [13] = biological target: Gal(b1-4)GlcNAc(b1-3)Gal(b1-4)GlcNAc(b1-3)Gal(b1-4)GlcNAc(b1-2)[Gal(b1-4)GlcNAc(b1-3)Gal(b1-4)GlcNAc(b1-3)Gal(b1-4)GlcNAc(b1-6)]Man(a1-6)[Gal(b1-4)GlcNAc(b1-3)Gal(b1-4)GlcNAc(b1-3)Gal(b1-4)GlcNAc(b1-2)Man(a1-3)]Man(b1-4)GlcNAc(b1-4)[Fuc(a1-6)]GlcNAc
# Summary of the method: as §1
# [14] = biological target: Gal(b1-4)GlcNAc(b1-3)Gal(b1-4)GlcNAc(b1-3)Gal(b1-4)GlcNAc(b1-3)Gal(b1-4)GlcNAc(b1-2)[Gal(b1-4)GlcNAc(b1-3)Gal(b1-4)GlcNAc(b1-3)Gal(b1-4)GlcNAc(b1-3)Gal(b1-4)GlcNAc(b1-6)]Man(a1-6)[Gal(b1-4)GlcNAc(b1-3)Gal(b1-4)GlcNAc(b1-3)Gal(b1-4)GlcNAc(b1-3)Gal(b1-4)GlcNAc(b1-2)Man(a1-3)]Man(b1-4)GlcNAc(b1-4)[Fuc(a1-6)]GlcNAc
# Summary of the method: as §1
# [15] = biological target: Gal(b1-4)GlcNAc(b1-3)Gal(b1-4)GlcNAc(b1-3)Gal(b1-4)GlcNAc(b1-3)Gal(b1-4)GlcNAc(b1-3)Gal(b1-4)GlcNAc(b1-2)[Gal(b1-4)GlcNAc(b1-3)Gal(b1-4)GlcNAc(b1-3)Gal(b1-4)GlcNAc(b1-3)Gal(b1-4)GlcNAc(b1-3)Gal(b1-4)GlcNAc(b1-6)]Man(a1-6)[Gal(b1-4)GlcNAc(b1-3)Gal(b1-4)GlcNAc(b1-3)Gal(b1-4)GlcNAc(b1-3)Gal(b1-4)GlcNAc(b1-3)Gal(b1-4)GlcNAc(b1-2)Man(a1-3)]Man(b1-4)GlcNAc(b1-4)[Fuc(a1-6)]GlcNAc
# Summary of the method: as §1
# [16] = biological target: Gal(b1-4)GlcNAc(b1-3)Gal(b1-4)[Fuc(a1-3)]GlcNAc(b1-3)Gal(b1-4)[Fuc(a1-3)]GlcNAc
# Summary of the method: as §1
# [17] = biological target: Gal(b1-4)GlcNAc(b1-3)[Gal(b1-4)GlcNAc(b1-6)]Gal(b1-4)GlcNAc
# Summary of the method: as §1
# [18] = biological target: Gal(b1-4)GlcNAc(b1-6)[Gal(b1-4)GlcNAc(b1-3)]GalNAc
# Summary of the method: as §1
# [19] = biological target: Gal3S(b1-3)[Fuc(a1-4)]GlcNAc
# Summary of the method: as §1
binder,measurement,setting,value
"Cp ZmpB (Clostridium perfringens), Q0TR08 (protein) MNKRKIAAIILATMITNLSATTIDVLAQELNTKNNSKVEVSHDDESHQARVSKFDLYNSDKLDAYNQEFQVSRSNIKSINNNGGKYNSSTIDKAIDGNLETHWETGKPNDANFTNEVVVTFNEITNIDRIVYSARRDSARGKGFAKEFEIYASLKDEGDDFNLVSSGEYTESTRDLVEIKFNPTDFKRLKFKFKKADQNWASAAEFMFYKEDKLNEKFNGLFTDSSMNKVSEEFNTLEKLNAFENELKDHPIYDLYKEGLNNARAILTETSENPTKATLGQITYNLNDDYNNQYRMPYKNIKAIKNNGRHYAAQNIEKAIDNDVNTYWETGTLNSSSFNNEVEVEFNDLVTLDRIVYGSRQSDLKGFAEEVYIYASRTSKGDTYKLVATGAHEATKGLVEAKFEPTEFKRVKFKFKKSKQNSATLNELMFYKPDEVYSSIPKLFTDGTMSELSEEFNSLEKINAFKEKAKNHPLYNDFNETIELAESLISNPRKEDVLELEMRGDSISEAKKRKVWNFQDWQITGLSARAGDKITVYVDVAEGDPTPTLLYKQSLTQHGGATSFQLKPGKNEITIPEINYESNGIPKDVIQGGDLFFTNYKSDSQKRAPKVRIEGASKYPVFILGKSDENEVMKELEAYVEKIKAEPKTTPNIFAVSSNKSLEFVQATYALDWYKKNNKTPKYTAEQWDQYIADAMGFWGFDNSKDVNSDFNFRIMPMVKNLSGGAFMNAGNGVIGIRPGNQDAILAANKGWGVAHELGHNFDTGGRTIVEVTNNMMPLFFESKYKTKTRITDQNIWENNTYPKVGLDDYSNNELYNKADSTHLAQLAPLWQLYLYDNTFYGKFERQFRERDFGNKNREDIYKSWVVAASDAMELDLTEFFARHGIRVDDKVKEDLAKYPKPDKKIYYLNDLAMNYKGDGFTENAKVSVSTSGSNGNIKLSFSVDDENKDNILGYEIRRDGKYVGFTSNDSFVDTKSNLDEDGVYVVTPYDRKLNTLNPIEVNALQPTLSVNPVITLALGEEFNEEEYIVAKDIKGNSLSESVKVKSSNVNTSKVGEYEVLYSLEDSKGNEYTKTSKVNVVSRKEYMSDLTPKQSSNGWGTVRKDKSISGGVIGLTRDGDFVDYNKGLGLHSNAEYVYDLEGKDYDYFESYVGVDKAMSSRPASSVIFKVLVDGEEKFNSGVMRSTTPQKYVKVDVKNAKELKLIVNDAGDGDSSDHASFGDAKLATLSSKPIIKGENLAYSMDEKVDLMKGITATDIEDGNITSKVQIKSSDFVEGKSGIFTVVYSVTDSDGLTSECSRTIAVTDKETQLSDLNWKSATIGSGSVRKDRAVSGNQIRLLNEDNSVETFAKGIGTHSYSEIVYNSEGYDIFDTWVGIDRHVADKKVSSVKFKVYVDGELKAETDVMRIDTPKKRLVVDVRNSKEIKLVVDVADNGNNWDHADWADAKFRNLAEYDASELNKAIEEAKKLDLNNYTEESSEALKNAISKGEEALLSKDKETINSALEELNKEMNSLVKVDLNAVINIPDKYLLKSIQNQLNKTGDITLGDMYSLTTLTLSGVEDLTGLENAKNLETLNMDYNEVKDLRPLSKLKKLNTLNAQEQFIAAGELKPSNGKVIGDSKVYNREGKNVAKTIRVVDKNGNTILEQDAKDEFTINTKDLSSGLYGVHVLFEDEGFSGVMFYLFNV",glycan array binding signal (z-score),Fuc(a1-2)Gal,22.4
same,glycan array binding signal (z-score),Fuc(a1-2)Gal(b1-3)GlcNAc,-0.148
same,glycan array binding signal (z-score),Fuc(a1-2)Gal(b1-4)Glc6S,-0.219
same,glycan array binding signal (z-score),[1],-0.251
same,glycan array binding signal (z-score),[2],-0.122
same,glycan array binding signal (z-score),[3],-0.068
same,glycan array binding signal (z-score),[4],-0.353
same,glycan array binding signal (z-score),[5],-0.181
same,glycan array binding signal (z-score),[6],-0.001
same,glycan array binding signal (z-score),[7],-0.252
same,glycan array binding signal (z-score),[8],-0.193
same,glycan array binding signal (z-score),[9],0.823
same,glycan array binding signal (z-score),[10],0.022
same,glycan array binding signal (z-score),Gal(b1-4)GlcNAc(b1-2)Man,0.161
same,glycan array binding signal (z-score),[11],-0.033
same,glycan array binding signal (z-score),[12],1.39
same,glycan array binding signal (z-score),[13],-0.102
same,glycan array binding signal (z-score),[14],-0.093
same,glycan array binding signal (z-score),[15],3.56
same,glycan array binding signal (z-score),[16],-0.332
same,glycan array binding signal (z-score),[17],-0.301
same,glycan array binding signal (z-score),[18],0.086
same,glycan array binding signal (z-score),[19],-0.055
